Inconclusive results are not listed. The source made the active and inactive calls. The calls were made as follows, unless noted: active = hit-call score of the fitted dose curve at least 0.9, where 1 is the maximum; inactive = score below 0.9.
What was measured:
[1] = read-out: Monokine induced gamma interferon (MIG), CXCL9 (gene 4283); assay: BSK_3C_MIG: BioMAP Diversity Plus: 3C Assay for Monokine induced gamma interferon (MIG) Biomarker Activity (AID 2283021); conditions: primary human endothelial cells (HUVEC); actives raise or lower the signal;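 as to AC50: MIG protein level measured by immunoassay in the treated endothelial cultures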
Method in brief: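 ELISA measurement of MIG in human umbilical vein endothelial cells 24 h after treatment. Cytotoxicity tracked by SRB staining in parallel cultures; gain or loss of signal fitted relative to DMSO.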

[2] = target: human Vitamin D Receptor (VDR), VDR (gene 7421) (UniProt P11473); assay: ATG_VDR_TRANS: Attagene TRANS-FACTORIAL HepG2 Assay for human Vitamin D Receptor (VDR) (AID 2283022; active = hit-call score of the fitted dose curve at least 0.9, where 1 is the maximum)
Method in brief: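 Transactivation by an exogenous VDR-Gal4 chimera in transiently transfected HepG2 cells was measured as reporter transcript level 24 hours after chemical treatment. RT-PCR products were analysed by capillary electrophoresis and fitted in the positive direction relative to DMSO.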

[3] = BSK_3C_SRB: Viability Assessment in the BioMAP Diversity Plus: 3C Assay (AID 2283023); conditions: primary human endothelial cells (HUVEC);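 also: fitted both ways against DMSO so a hit may be signal rise or drop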
Method in brief: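 Cytotoxicity readout in parallel HUVEC 3C cultures: after 24 h compound exposure, cells fixed with 10% TCA, stained with 0.1% SRB and read at 560 nm. Gain or loss relative to DMSO fitted.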

[4] = read-out: Matrix Metallopeptidase 1 (MMP1), MMP1 (gene 4312); assay: BSK_BE3C_MMP1: BioMAP Diversity Plus: BE3C Assay for Matrix Metallopeptidase 1 (MMP1) Biomarker Activity (AID 2283024); conditions: primary human bronchial epithelial cells; actives raise or lower the signal
Method in brief: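 ELISA measurement of MMP-1 after 24 h compound exposure of primary human bronchial epithelial cells. Changes in either direction fitted relative to DMSO; parallel SRB staining checked overt cytotoxicity.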

[5] = BSK_3C_Vis: BioMAP Diversity Plus: 3C Assay for Morphology Visualization (AID 2283025); conditions: primary human endothelial cells (HUVEC);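 also: fitted both ways so gain or loss versus DMSO counts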;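 as to AC50: light microscopy image of cell morphology used as background control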
Method in brief: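 Light-microscopy visualization of HUVEC cultures at 24 h post-treatment, with DMSO as baseline for bidirectional fitting.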

[6] = read-out: Pselectin, SELP (gene 6403); assay: BSK_4H_Pselectin: BioMAP Diversity Plus: 4H Assay for Pselectin Biomarker Activity (AID 2283026); conditions: primary human endothelial cells (HUVEC); actives raise or lower the signal
Method in brief: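 ELISA of surface P-selectin on HUVEC, 24 h after dosing, with parallel SRB staining (0.1% after 10% TCA fixation, 560 nm) for overt cytotoxicity. Activity fitted in both directions relative to DMSO.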

[7] = BSK_4H_SRB: Viability Assessment in the BioMAP Diversity Plus: 4H Assay (AID 2283027); conditions: primary human endothelial cells (HUVEC);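 also: cells exposed to compound for 24 h before staining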;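 as to AC50: curves fitted both ways versus DMSO so AC50 may be loss or gain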
Method in brief: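 Cytotoxicity readout: sulforhodamine B (0.1%) staining of total protein after 10% TCA fixation, measured at 560 nm in human umbilical vein endothelium at 24 h. DMSO set the baseline; fitting was bidirectional.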

[8] = BSK_BE3C_SRB: Viability Assessment in the BioMAP Diversity Plus: BE3C Assay (AID 2283028); conditions: primary human bronchial epithelial cells;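 as to AC50: fitted both ways so AC50 may mark signal gain or loss versus DMSO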
Method in brief: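 Cytotoxicity read-out: SRB (0.1%) staining of TCA-fixed (10%) human lung bronchial epithelial cells, absorbance 560 nm, 24 h post-dosing. Curves fitted both directions relative to DMSO.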

[9] = read-out: Thrombomodulin, THBD (gene 7056); assay: BSK_3C_Thrombomodulin: BioMAP Diversity Plus: 3C Assay for Thrombomodulin Biomarker Activity (AID 2283029); conditions: primary human endothelial cells (HUVEC); actives raise or lower the signal
Method in brief: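 ELISA measurement of thrombomodulin on HUVEC surface 24 h after chemical dosing; activity fitted in both directions relative to DMSO vehicle.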

[10] = read-out: Urokinase-type plasminogen activator receptor (uPAR), PLAUR (gene 5329); assay: BSK_4H_uPAR: BioMAP Diversity Plus: 4H Assay for Urokinase-type plasminogen activator receptor (uPAR) Biomarker Activity (AID 2283030); conditions: primary human endothelial cells (HUVEC); actives raise or lower the signal
Method in brief: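 uPAR level read by ELISA on HUVEC cultures (BioMAP 4H) 24 h post-dosing, analyzed for gain or loss relative to DMSO. Parallel SRB staining assessed overt cytotoxicity.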

Measured: AC50

Sequence of human Vitamin D Receptor (VDR), VDR (gene 7421) (P11473 whole entry, looked up, the tested form may be a part): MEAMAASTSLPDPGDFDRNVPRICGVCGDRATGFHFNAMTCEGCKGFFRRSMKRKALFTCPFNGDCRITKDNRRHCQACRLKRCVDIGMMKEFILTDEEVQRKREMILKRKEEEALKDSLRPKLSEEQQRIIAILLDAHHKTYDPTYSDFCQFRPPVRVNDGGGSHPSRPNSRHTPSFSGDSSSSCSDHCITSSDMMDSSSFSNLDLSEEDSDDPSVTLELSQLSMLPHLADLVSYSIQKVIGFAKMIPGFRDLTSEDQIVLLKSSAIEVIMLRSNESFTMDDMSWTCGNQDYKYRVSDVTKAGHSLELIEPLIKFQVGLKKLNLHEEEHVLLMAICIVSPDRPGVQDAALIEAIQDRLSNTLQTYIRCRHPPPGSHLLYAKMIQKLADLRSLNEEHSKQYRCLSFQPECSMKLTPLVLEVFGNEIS

OCCO
inactive: all assays above

O=C(O)Cc1cc(I)c(Oc2ccc(O)c(I)c2)c(I)c1
active: [4] 6.29 µM | [5] 14.5 µM | [10] 23.3 µM
inactive: all other assays above

COc1cc(C(=O)NC2CCN(C)CC2)ccc1Nc1ncc2c(n1)N(C1CCCC1)CC(F)(F)C(=O)N2C
inactive: [2] | [9]
active: [1] 19.2 µM | [3] 18.6 µM | [4] 7.76 µM | [5] 18.6 µM | [6] 3.57 µM | [7] 13.5 µM | [10] 7.45 µM

C[C@]12CC[C@@H]3c4ccc(O)cc4CC[C@H]3[C@@H]1CC[C@H]2O
active: [3] 12.4 µM | [5] 20.7 µM | [7] 9.1 µM | [10] 12.8 µM
not listed: [8]
inactive: all other assays above

CC[C@@H]1C[C@H](N(Cc2cc(C(F)(F)F)cc(C(F)(F)F)c2)C(C)=O)c2cc(C(F)(F)F)ccc2N1C(=O)OC(C)C
inactive: all assays above

Cc1ccc2oc(CN(Cc3ccccc3)C(=O)Nc3c(F)cc(F)cc3F)c(-c3ccc(Cl)cc3)c2c1
not listed: [8]
inactive: all other assays above

CCCCCCCC[Si](OCC)(OCC)OCC
active: [3] 31.4 µM | [7] 32.8 µM | [9] 21 µM | [10] 33.2 µM
not listed: [8]
inactive: all other assays above

Cc1cccc2ccccc12
not listed: [8]
inactive: all other assays above

Cc1cn([C@H]2C[C@H](N=[N+]=[N-])[C@@H](CO)O2)c(=O)[nH]c1=O
inactive: all assays above

Cc1occc1C(=O)Nc1ccc(C(=O)N2CCC(F)(F)/C(=C\C(=O)N3CCC(N4CCCCC4)CC3)c3ccccc32)cc1
active: [3] 11.5 µM
not listed: [8]
inactive: all other assays above

CC(=O)N1CCN(c2ccc(OC[C@H]3CO[C@](Cn4ccnc4)(c4ccc(Cl)cc4Cl)O3)cc2)CC1
active: [1] 34.5 µM | [3] 29.1 µM | [5] 37.5 µM | [6] 14.8 µM | [7] 29.6 µM | [10] 32.9 µM
inactive: [2] | [4] | [9]

CCCCOC(=O)c1ccc(O)cc1
inactive: all assays above

O=C(OCCCCCCOC(=O)c1ccccc1)c1ccccc1
not listed: [8]
inactive: all other assays above

NC(=O)c1nc(-c2cccc(-c3cc(F)ccc3OCC(F)(F)C(F)(F)F)c2)n[nH]1
inactive: [2]
active: [1] 41.4 µM | [3] 31.9 µM | [4] 36.5 µM | [5] 42.3 µM | [6] 30.8 µM | [7] 35.2 µM | [8] 34.5 µM | [9] 11.7 µM | [10] 22.6 µM

O=C1CCC(C2CCCCC2)CC1
active: [4] 12.6 µM
inactive: all other assays above

CC1(C)NC(=O)N(c2ccc([N+](=O)[O-])c(C(F)(F)F)c2)C1=O
not listed: [8]
inactive: all other assays above

CCN(Cc1cccc(S(=O)(=O)O)c1)c1ccc(C(=C2C=CC(=[N+](CC)Cc3cccc(S(=O)(=O)O)c3)C=C2)c2ccccc2S(=O)(=O)[O-])cc1
not listed: [8]
inactive: all other assays above

O=CCCCC=O
active: [3] 31.7 µM | [6] 30.7 µM
inactive: all other assays above
